FEN1 inhibitor: blocks human flap endonuclease 1; Recombinant FEN1 flap cleavage, fluorescence, 15 min; Potency, µM (series often up to 114 µM), for the others: at the highest dose activity change, negative = inhibition, actives largely listed as inhibitors; P39748; 390,000 tested, 0.35% active; note: potency is the fitted concentration of half-maximal effect; % is set by controls: 0 for no effect and ±100 for the full control effect; nearly all actives have a fitted effect of over 65% in size
Target sequence (P39748 whole entry, looked up): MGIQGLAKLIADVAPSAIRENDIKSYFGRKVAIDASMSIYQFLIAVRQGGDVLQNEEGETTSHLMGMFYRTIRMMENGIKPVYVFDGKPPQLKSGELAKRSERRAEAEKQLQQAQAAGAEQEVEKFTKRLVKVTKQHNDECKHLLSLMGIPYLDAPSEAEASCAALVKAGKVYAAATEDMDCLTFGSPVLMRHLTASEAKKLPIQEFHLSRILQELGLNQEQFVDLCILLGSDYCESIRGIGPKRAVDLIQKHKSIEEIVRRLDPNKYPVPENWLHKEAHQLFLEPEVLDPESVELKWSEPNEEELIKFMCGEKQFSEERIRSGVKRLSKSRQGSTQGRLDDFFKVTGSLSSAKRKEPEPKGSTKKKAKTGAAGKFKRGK
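Concentration–response screening of FEN1 (10 nM): 15 min compound preincubation at room temperature, reaction started with 50 nM substrate and read at 0 and 15 min. Corrected, normalized data were fitted by a four-parameter Hill equation.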
POLB inh: DNA polymerase beta (human) inhibition | 340,000 tested, 1.3% active | Potency, µM (highest dose often 114 µM), inactives show at the highest dose activity change, negative = inhibition, hits mostly inhibitors | Pol beta primer extension/strand displacement, fluorescence kinetic | AID 485314 | P06746; note: potency is the fitted concentration of half-maximal effect; % is set by controls: 0 for no effect and ±100 for the full control effect
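Pol beta (10 nM) was preincubated with compound for 15 min at room temperature. The reaction was then started with 50 nM substrate and read immediately and after a further 10 min at room temperature.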
Pol iota inh: DNA polymerase iota (human) inhibition; Pol iota fluorescent replication assay, 10 min; Q9UNA4; Potency, µM (highest dose often 115 µM), without a hit: at the top dose activity, negative = inhibition, actives largely listed as inhibitors; 390,000 tested, 1% active; note: potency is the fitted concentration of half-maximal effect
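Fluorescent replication assay read twice, at 0 min and 10 min after adding 50 nM (final) substrate. Enzyme (10 nM) and compounds were first incubated 15 min at room temperature; enzyme-free buffer wells were negative controls.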
PI5P4Ka inh: blocks human PI5P4K alpha kinase activity; P48426; 330,000 tested, 1.2% active; PI5P4Kalpha enzyme, ADP-Glo luminescence, 60 min; hits give low values; max response, %; active = max response of -50% or lower; inconclusive = between -30% and -50%; inactive = -30% or higher; note: value at the top dose of about 77 µM; % is set by controls: 0 for no effect and ±100 for the full control effect
Target sequence (P48426 whole entry, looked up): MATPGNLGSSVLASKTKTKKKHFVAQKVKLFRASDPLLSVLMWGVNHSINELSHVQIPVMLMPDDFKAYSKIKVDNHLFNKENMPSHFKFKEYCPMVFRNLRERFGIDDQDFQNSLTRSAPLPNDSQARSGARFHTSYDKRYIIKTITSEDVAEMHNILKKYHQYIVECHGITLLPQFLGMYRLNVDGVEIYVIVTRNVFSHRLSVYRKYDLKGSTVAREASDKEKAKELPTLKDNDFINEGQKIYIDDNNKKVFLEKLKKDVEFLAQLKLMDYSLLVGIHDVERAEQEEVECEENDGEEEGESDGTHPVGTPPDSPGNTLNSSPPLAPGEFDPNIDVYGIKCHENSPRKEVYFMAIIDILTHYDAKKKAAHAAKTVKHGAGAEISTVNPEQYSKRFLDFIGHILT
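ADP-Glo luminescence end-point after a 60 min room-temperature kinase reaction. PI5P4Kalpha and substrate in HEPES pH 7.4 buffer with EGTA, 0.1% CHAPS and 5% DMSO; ATP at 5 microM final.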
Pol eta inh: inhibitors of human DNA polymerase eta; Potency, µM (doses to about 114 µM), for the others: at the highest dose activity change, negative = inhibition, most hits filed as inhibitors; 390,000 tested, 1.2% active; AID 588591; recombinant Pol eta, fluorescent DNA replication assay; note: potency is the fitted concentration of half-maximal effect; % is set by controls: 0 for no effect and ±100 for the full control effect
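Fluorescent replication assay: 50 nM final substrate added after a 15 min room-temperature compound preincubation with 10 nM enzyme. Signal taken at 0 min and again at 10 min.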
Pol kappa inh: inhibitors of human DNA polymerase kappa. Q9UBT6. purified Pol kappa, fluorescent DNA synthesis assay, 10 min. Potency, µM (titrated, usually from 107 µM), for inactives: at the top dose activity, negative = inhibition, actives largely listed as inhibitors. 400,000 tested, 0.53% active; note: potency is the fitted concentration of half-maximal effect; % is set by controls: 0 for no effect and ±100 for the full control effect
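Enzyme at 10 nM met test compounds for 15 min at room temperature. Substrate addition (50 nM final) began the reaction, which was monitored by fluorescence at 0 and 10 min.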
Starred values were filed as active, the others as inactive; ? = inconclusive; / = not tested or not shown; [ ] = another dose, or the depositor's remark. Most compounds without a hit are left out; they make up all but 2.8% or so of the library. Unless noted, calls come from the whole dose curve; as a rule, active = well fitted curve in the direction sought with a large enough effect; inconclusive = small, poorly fitted or top-dose-only effect, or another doubt; inactive = no such curve, though single readings can be large; an effect the other way counts as inactive or inconclusive.

SMILES	FEN1 inhibitor	POLB inh	Pol iota inh	PI5P4Ka inh	Pol eta inh	Pol kappa inh
O=C(N/N=C/c1ccncc1)c1ccc(-n2cccc2)cc1	-0.9%	39.8µM*	79.4µM*	-19.8	-9.0%	-1.9%
Cc1cccc(CCNC(=O)c2cccc3c2C(=O)N(C2CCCCC2)C3)c1	-15.8%	11.2µM*	-17.8%	4.1	?	-20.0%
COc1ccc(NC(=O)NNS(=O)(=O)c2ccc(OC)c(OC)c2)c(OC)c1	0.0%	0.1%	12.2%	-1.4	-7.2%	-12.3%
O=c1oc2ccccc2cc1-c1cn2cccnc2n1	-8.5%	-5.4%	18.2%	-1.3	16.9%	-6.7%
O=c1c(O)c(-c2ccccc2O)oc2cc(O)cc(O)c12	/	/	/	/	/	3.9%[60.1 µM]
CC(=O)c1ccc(NC(=O)CSc2nnc(-c3ccco3)c(-c3ccco3)n2)cc1	31.6µM*	20µM*	?	-64.1*	22.4µM*	14.1µM*
O=C1NC(=O)C(=Cc2ccccc2[N+](=O)[O-])S1	2.4%	/	?	?	89.1µM*	-5.3%
O=c1c2ccc(F)cc2sn1-c1ccccc1	/	/	/	-108.3*	-14.8%	/
CCC(CC)C(=O)Nc1nnc(CCc2ccccc2)s1	-2.5%	-13.0%	98.5%	-1.1	-4.0%	-8.4%
Cc1cc2oc3ccc(NCCCn4ccnc4)cc3c(=O)c2cc1C	0.4%	/	22.4µM*	3.7	56.2µM*	-41.2%
Nc1ccc(C(=O)Nc2ccc(Nc3ccncc3)cc2)cc1	-7.8%	31.6µM*	?	-8.9	5.5%	-26.0%
COC(=O)Cc1ccc(NC(=S)N2CCN(c3ccc(F)cc3)CC2)cc1	0.5%	15.3%	-12.9%	-5.1	-14.7%	-2.2%
COCc1cc(=O)[nH]c(Nc2nc3ccccc3o2)n1	16.2%	14.5%	-7.8%	-3.6	-15.8%	-10.4%
CC(=O)Nc1c(C)nn(-c2ccccc2)c1N1CCC(C(=O)Nc2ccc(C)cc2Cl)CC1	-9.3%	16.6%	25.8%	/	-16.8%	-7.0%[60.1 µM]
O=C(COC(=O)C12CC3CC(CC(Br)(C3)C1)C2)Nc1ccc2[nH]c(=O)[nH]c2c1	-14.4%	/	?	-0.9	?	-7.2%
Cc1cccc(NC(=O)c2ccc3snnc3c2)c1C	13.5%	0.0%	49.0%	/	-12.6%	-9.8%
O=C(Cn1c(SCC(=O)N2CCc3ccccc3C2)nc2ccccc21)NC1CCCC1	-12.2%	89.1µM*	17.9%	/	-8.4%	-6.8%
Cc1cccc(-n2c(O)c(C=Nc3cc(O)ccc3C)c3ccccc3c2=O)n1	0.2%	?	70.8%	-10.2	?	-1.5%
COc1ccc(CCNC(=O)c2cc(=O)c3ccc(C)cc3o2)cc1OC	-17.9%	2.4%	-3.2%	-10.9	13.8%	0.8%
CCCCOc1ccc(-c2c(C(=O)Nc3ccccc3)c(C)[nH]c(=S)c2C#N)cc1	20.0%	-0.1%	19.3%	-53.3*	-7.7%	-11.6%
CC(C)[C@H](NS(=O)(=O)c1cccc(Cl)c1)C(=O)OCC(=O)NC(=O)CN1CCCC1=O	-18.0%	/	50.1µM*	-5.6	22.4µM*	?
COc1ccccc1CNC(=O)C(CC(C)C)NC(=O)C1CCC(C)CC1 (stereo unspecified)	29.3%	9.2%	1.6%	0.3	1.0%	5.1%
NC(=O)c1ccc[n+](CC(=O)c2ccc(F)cc2)c1	-7.3%	-0.3%	153.9%	4.4	-17.6%	-2.1%
COc1ccc(NC(=O)C2=C(C)Nc3ncnn3C2c2ccc[nH]2)cc1 (stereo unspecified)	-2.4%	79.4µM*	?	/	?	4.7%[60.1 µM]
CCOC(=O)C1(Cc2ccc(OC)cc2)CCN(C(=O)c2cc(C)on2)CC1	2.8%	-2.0%	-6.0%	-8.7	-9.3%	3.4%
SMILES	FEN1 inhibitor	POLB inh	Pol iota inh	PI5P4Ka inh	Pol eta inh	Pol kappa inh
Cc1cccc(-n2c(O)c(C=Nc3ccccc3O)c3ccccc3c2=O)n1	?	-32.4%	?	-0.2	44.7µM*	?
Cc1ccccc1OCC(=O)N/N=C/c1ccc([N+](=O)[O-])o1	-15.8%	-20.8%	?	1.1	-4.2%	?
NS(=O)(=O)c1cc(C(=O)N=Nc2c(O)[nH]c3ccccc23)ccc1Cl	-20.9%	22.4µM*	50.1µM*	-21.2	?	-30.7%
Cc1ccc(C(=O)c2cn(Cc3ccccc3)c3c(F)cc(F)cc3c2=O)cc1	2.3%	2.5%	11.7%	/	-2.2%	-12.9%
CCC(=O)Nc1sc2c(c1C#N)CCC2	2.2%	-22.9%	?	-18.5	-13.5%	2.0%
O=C1CSC(=S)N1N=Cc1ccc2c(c1)OCO2	3.7%	/	?	-50.8*	4.4%	-8.7%
CCC(/C=C1\Sc2ccc(OC)cc2N1CC)=C\c1sc2ccc(OC)cc2[n+]1CCCS(=O)(=O)[O-]	?	8.91µM*	120.8%	?	?	22.8%[60.1 µM]
COc1ccc(-c2cc3c(=O)n(CC(=O)Nc4cc(C)ccc4C)ccn3n2)cc1	9.1%	44.7µM*	11.3%	/	/	-7.4%[60.1 µM]
O=C1C[C@H](c2ccccc2)Oc2cc(O)cc(O)c21	/	/	/	/	/	-3.2%[19.4 µM]
CCn1c(SCC(=O)Nc2cc(OC)ccc2OC)nc2c(c1=O)SCC2	0.1%	22.4µM*	-1.4%	0.1	-8.1%	-4.1%
CCC(C)C(NC(=O)OCc1ccccc1)C(=O)NC(Cc1ccc(O)cc1)C(=O)OC (stereo unspecified)	0.6%	-19.0%	88.7%	0.4	-20.0%	1.9%
CCn1ccnc1CN(C)Cc1c(C(=O)N2C[C@@H](C)O[C@@H](C)C2)nc2ccc(Cl)cn12	1.7%	40.4%	7.1%	8.6	-9.0%	-8.1%
CC(=O)C(C(C)=O)C(NC(=O)c1cccnc1)(C(F)(F)F)C(F)(F)F	9.6%	2.7%	-2.4%	-62.9*	-8.1%	-9.0%
Cc1cc(=O)oc2cc(OCC(=O)c3ccc4c(c3)NC(=O)CO4)ccc12	-29.7%	?	3.16µM*	1.6	?	-14.8%
COc1ccccc1CNC(=O)c1oc2ccc3c(c2c1C)C(=O)CC(C)(C)O3	-19.1%	1.8%	89.1µM*	/	/	-18.7%
O=[N+]([O-])c1ccc(NCc2ccccc2N2CCC(CO)CC2)nc1	7.2%	6.7%	-11.1%	0.2	-12.5%	0.4%
O=C(O)c1ccccc1-c1c2ccc(=O)cc-2oc2cc(O)ccc12	/	/	/	/	/	26.7µM*

Source: PubChem (National Center for Advancing Translational Sciences (NCATS))
